In the library only some 21% were active in any assay of this set; here they are far more common.
NS1 function inh = blocks influenza NS1 protein function; Potency, µM (titrated, usually from 46.1 µM), inactives show at the top dose activity, positive = more growth; 270,000 compounds, 0.4% hits; calls by dose curve; also: potency is read from the fitted curve at half-maximal effect; actives are rising curves; nearly all actives have a fitted effect of over 50% in size
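Recovery from NS1-induced slow growth read by OD600 in budding yeast switched to galactose assay medium (pH 6.0, -URA) at 1:100 dilution. Compound 23 nl per well; the matching strain lacking NS1 serves as control.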
Shiga inhibitor = Shiga toxin inhibition | Vero cells, Shiga toxin protein synthesis inhibition reporter | inhibition, % at 38.7 µM | 290,000 compounds, 9.2% hits | AID 2315; in the data active = inhibition mostly above about 28%, no sharp cut-off; inactive = mostly below about 43%; also: 0% is about no effect
Pf growth 48h = inhibits P. falciparum growth in the first generation, 48 h. 310,000 compounds, 5.9% hits. Potency, µM (titrated, usually from 28.7 µM), for inactives: top-dose activity change, negative = inhibition, actives largely listed as inhibitors. P. falciparum luciferase growth in erythrocytes, 48 h. AID 504832; also: potency is read from the fitted curve at half-maximal effect; % is scaled to controls: 0 for no effect and ±100 for the full control effect
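Firefly luciferase activity from engineered P. falciparum reports growth; inhibitors lower the luminescent signal. Cultures contained 2% hematocrit erythrocytes at 0.1% final parasitemia.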
Cycloheximide cs = affects cycloheximide protein synthesis inhibition readout, counter-screen. 300,000 compounds, 12% hits. max response, %. AID 2314. cell reporter, cycloheximide protein synthesis inhibition counterscreen; in the data active = max response mostly above about 13%, no sharp cut-off; inactive = mostly below about 14%; also: read at 38.3 µM for the half of the compounds with a filed dose; 0% is about no effect
Pf growth 96h = P. falciparum growth inhibition at 96 hours; Potency, µM (top dose mostly 28.7 µM), inactives show at the top dose activity change, negative = inhibition, actives largely listed as inhibitors; 320,000 compounds, 6.9% hits; P. falciparum luciferase reporter growth, 96 h; also: potency is read from the fitted curve at half-maximal effect; % is scaled to controls: 0 for no effect and ±100 for the full control effect
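Infected RBCs, 2% Hct / 0.05% parasitemia final; luciferase-reporter P. falciparum; cpd 96 h, 37 C, 5% CO2; luciferase detection reagent; luminescence.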
Starred values were filed as active, the others as inactive; i = inactive; ? = inconclusive; . = no result given; [ ] = dose if it differs, or a comment. Unless noted, calls follow the shape of the dose curve; as a rule, active = well fitted inhibition curve with a large enough effect; inconclusive = small, poorly fitted or top-dose-only effect, or another doubt; inactive = no such curve, though single readings can be large or run the other way.

SMILES	NS1 function inh	Shiga inhibitor	Pf growth 48h	Cycloheximide cs	Pf growth 96h
COc1cccc(CN(C)C(=O)c2cc(COc3c(F)cccc3F)on2)c1	-2.3%	4.8	20.7%	21.9*	-26.3%
O=C(CCC(=O)c1cccs1)Nc1ccc(N2CCCCC2)cc1	.	86.2*	103.4%	44.8*	-12.3%
CCC(=O)Nc1cccc(NC(=S)NC(=O)c2ccc(C)cc2)c1	6.8%	101.6*	56.7%	46.0*	33.9%
COc1ccc(C2=NS(=O)(=O)N(C)C(C(=O)Nc3ccc4c(c3)OCO4)=C2)cc1OC	9.5%	11.3	-16.3%	20.1*	123.2%
CCC(CC)C(=O)Nc1nnc(-c2cccs2)s1	-1.1%	57.1	50.9%	21.2*	-58.4%
Nc1nc(SCc2ccc3c(c2)OCCO3)n[nH]1	-4.4%	71.2*	38.1%	21.2	17.6%[5.75 µM]
O=C(N/N=C/c1c[nH]c2ccccc12)c1ccc(Cl)cc1	-7.4%	71.5*	40.1%	34.1*	?
COc1ccc(N2C(S)=C(C#N)C(=O)NC23CCCCC3)cc1	-0.1%	16.2	1.3%	-0.5	14.5%
NC(=O)C1=C[C@H](C2CCCCC2)C[C@H](OCc2ccc(CO)cc2)O1	3.7%	63.2*	118.3%	49.9*	231.6%
CN(C)CCCNC(=O)c1ccccn1	-3.6%	-6.4	.	-5.2	1.0%
CCN1CCN(Cc2c(C)[nH]c3ccc(OC)cc3c2=O)CC1	-2.7%	-8.8	-7.9%	-2.0	14.9%
N#Cc1c(NC(=O)CSc2ncn[nH]2)sc2c1CCCCC2	-34.9%	-34.9	9.28µM*	-7.8	.
CC1=C(C(N)=O)C(c2cccs2)n2nc(-c3cccc(C)c3)nc2N1 (stereo not given)	-8.3%	18.6	-17.2%	-3.7	10.4µM*
Cn1cccc1/C=C1\SC(=S)N(Nc2ccccc2)C1=O	0.2%	50.8*	?	37.1*	1.2%
CCOC(=O)C1(CCCc2ccccc2)CCN(C(=O)CSC)CC1	-22.7%	-7.8	128.9%	-1.8	?
COc1ccccc1NS(=O)(=O)c1ccc(C(=O)NCCCN2CCOCC2)cc1	.	.	-18.1%	.	?
CCN1C/C(=N\S(=O)(=O)/N=C2\CN(CC)C(=O)N2CC)N(CC)C1=O	-0.1%	-6.0	42.9%	-2.8	32.8%
CC(=O)c1ccc2c(c1)Cc1cc(C(C)=O)ccc1-2	7.4%	133.5*	271.1%	30.8*	5.22µM*
CCCC(NC(=O)CCc1c(C)c2cc3c(-c4ccccc4)coc3cc2oc1=O)C(=O)O (stereo not given)	12.0%	-1.3	-3.1%	-1.2	2.8%
O=C(Nc1nc(=O)n(C(=O)C2CC2)s1)c1ccccc1	-26.3%	1.8	-6.2%	26.8*	-7.8%
COc1ccc(N2CCN(C(c3cc4cc(C)ccc4[nH]c3=O)c3nnnn3Cc3ccccc3)CC2)cc1 (stereo not given)	8.2%	-3.8	.	-0.6	3.7µM*
O=C(O)C[C@@H](CNC(=O)COc1ccc2ccc(=O)oc2c1)c1ccc(Cl)cc1	8.6%	-5.0	-0.7%	-3.8	-2.9%
CC(=O)Nc1ccc(SC[C@H](CC(C)C)N2CCN(CC(C)C)CCC2=O)cc1	0.1%	-3.6	?	-6.2	?
CC(C)(C)c1ccc(C(=O)Nc2ccc(S(N)(=O)=O)cc2)cc1	-4.4%	14.0	?	7.5	?
Cc1ccc(OC(=O)c2ccc(S(=O)(=O)N(C)C)cc2)c(-n2nc3ccccc3n2)c1	?	80.7*	284.9%	34.0*	440.2%
SMILES	NS1 function inh	Shiga inhibitor	Pf growth 48h	Cycloheximide cs	Pf growth 96h
O=C(NC(=S)Nc1ccc(N2CCOCC2)c(Cl)c1)c1cccs1	5.8%	59.7*	?	30.3*	2.33µM*
Cc1ccc(Cl)cc1NC(=O)CCC(=O)Nc1cc(Cl)ccc1C	-1.9%	-8.0	.	-1.6	37.7%
O=C(N/N=C/c1c[nH]c2ccccc12)c1cc(-c2ccccc2)n[nH]1	6.2%	21.9	-4.9%	7.1	1.2%
CS(=O)(=O)c1ccc2nc(NC(=O)CCC(=O)c3cccs3)sc2c1	21.4%	44.8	?	16.8*	11.7µM*
CNC(=O)Nc1ccc2nc(C)sc2c1	-2.1%	17.8	50.3%	16.5*	-3.1%
COc1ccccc1NS(=O)(=O)c1cccc(NC(=O)c2nn(C)c(=O)c3ccccc23)c1	.	.	?	.	10.4µM*
CN(CCc1ccccc1)C1CCCN(S(=O)(=O)CC(F)(F)F)C1 (stereo not given)	2.9%	-4.6	-7.6%	1.5	10.4µM*
CCN(CC)S(=O)(=O)c1ccc(N2CCOCC2)c(NS(=O)(=O)c2ccc(C(C)C)cc2)c1	18.0%	-8.7	2.94µM*	-2.5	1.47µM*
O=C(C1CCC(=O)N(C2CC2)C1)N1CCC(Oc2cccc(C(F)(F)F)c2)CC1 (stereo not given)	-4.9%	16.9	?	24.0*	37.0%
CSCCC(NC(=O)c1ccccc1Cl)C(=O)NCC(c1ccco1)N1CCCCC1 (stereo not given)	.	.	14.7µM*	.	7.38µM*
Cc1c(/C=C/C(=O)c2ccc(C(C)C)cc2)cnn1C	6.3%	133.4*	3.0%	40.3*	27.7%
Cc1cccc(N(Cc2ccccc2)C(=O)CSC(C)C(=O)Nc2cc(C)on2)c1 (stereo not given)	.	.	?	.	10.4µM*
CCc1ccccc1N(CC(=O)NC(C)(C)C)C(=O)CCC(=O)Nc1ccccn1	6.0%	27.8	-8.4%	-1.8	?
CCCCC(=O)NC(=S)Nc1ccc(NC(=O)C(C)C)c(OC)c1	-1.5%	-16.0	-10.3%	6.9	186.6%
O=C(Cn1nnc2c(cnn2-c2ccc(F)cc2)c1=O)OC1CCCCC1	-6.3%	64.2	16.2%	27.5*	.
O=[N+]([O-])c1ccc(S(=O)(=O)Nc2cccc(-c3ccc(N4CCOCC4)nn3)c2)cc1	.	.	9.8%	.	0.6%
Cc1c(NC(=S)NC(=O)c2ccco2)c(=O)n(-c2ccccc2)n1C	9.4%	13.4	0.6%	-4.7	9.5%
O=c1cc(Nc2ccc3c(c2)OCCO3)[nH]c(=O)n1Cc1ccc(F)cc1	0.4%	48.5*	6.7%	29.1*	0.0%
CC1=C(C(=O)OCc2ccccc2)C(c2ccc(Cl)cc2Cl)NC(=O)N1CCCCCC(=O)O (stereo not given)	-7.7%	-4.8	9.6%	-4.1	?
Cc1cc(N2CCN(C)CC2)nc2ccc(NC(=S)NCCN3CCc4ccccc4C3)cc12	-2.9%	-2.7	9.28µM*	-3.0	?
COc1ccc2nc(NC(=O)Nc3ccccc3OC)sc2c1	6.5%	101.9*	-26.1%	48.6*	-64.2%
Nc1ncnc2c1ccn2[C@@H]1O[C@H](CO)[C@@H](O)[C@H]1O	.	21.7	.	-6.6	.
COC(=O)c1ccc(C2C(C#N)=C(N)Oc3cc(O)ccc32)cc1 (stereo not given)	-6.5%	2.3	-6.0%	7.4	40.3%
CCOc1ccc(CNC(=S)N/N=C/c2cccnc2)cc1	6.0%	19.2	-6.6%	2.3	5.9%
Cc1nc(Nc2ccccc2Cl)sc1C(=O)Nc1ccccc1	-27.5%	22.0	-11.8%	18.9*	14.9%
CCn1nnc(NC(=O)Cc2ccc(Cl)cc2)n1	-2.6%	27.2	3.6%	7.8	61.9%
O=S(=O)(NCC(c1cccnc1)N1CCN(Cc2ccccc2)CC1)c1cc(F)ccc1F (stereo not given)	-3.5%	-12.1	?	-2.6	10.4µM*
Cc1ccc(C)c(S(=O)(=O)N2CCN(c3nc(-c4cccnc4)nc4ccccc34)CC2)c1	.	.	3.29µM*	.	?
